# From the supplement of paper PMC6555819
# Tests used:
# Test in all cases: PBM binding z-score (relative to random genomic background probes); higher = stronger binding; sequences stand for … in GC…GCGATTGACAGCGTAGAATGAAGG
# [1] = test system: PPARg:RXRa DBDmut IVT, anti-RXR (DBD mutation: RXRa K156A/R161A, NR concentration 270 nM, RXRa partner concentration 90 nM)
# Procedure, shortened: (§1)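 Binding z-scores take random background probes as their reference. They come from custom Agilent 4×180K protein-binding microarrays incubated 1 h with ligand-free nuclear receptor dimers, with antibodies against each partner (one per run) detecting binding. Scanned fluorescence was regression-normalized.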
# [2] = test system: PPARg:RXRa IVT, anti-PPARg (NR concentration 270 nM, RXRa partner concentration 90 nM)
# Procedure, shortened: as §1
# [3] = test system: PPARg DBDmut:RXRa IVT, anti-PPARg (DBD mutation: PPARg1 K132A/R137A, NR concentration 270 nM, RXRa partner concentration 90 nM)
# Procedure, shortened: as §1
# [4] = test system: PPARg DBDmut IVT, anti-PPARg (DBD mutation: PPARg1 K132A/R137A, NR concentration 270 nM)
# Procedure, shortened: as §1
# [5] = test system: PPARg homodimer (NR concentration 180 nM)
# Procedure, shortened: as §1
# [6] = test system: PXR:RXRa (NR concentration 270 nM, RXRa partner concentration 90 nM)
# Procedure, shortened: as §1
# [7] = test system: PXR homodimer (NR concentration 270 nM)
# Procedure, shortened: as §1
# [8] = test system: RARa:RXR (NR concentration 270 nM, RXRa partner concentration 90 nM)
# Procedure, shortened: as §1
# [9] = test system: RARa homodimer (NR concentration 270 nM)
# Procedure, shortened: as §1
# [10] = test system: RARb:RXRa (NR concentration 270 nM, RXRa partner concentration 90 nM)
# Procedure, shortened: as §1
Sequence,PBM binding z-score [1],PBM binding z-score [2],PBM binding z-score [3],PBM binding z-score [4],PBM binding z-score [5],PBM binding z-score [6],PBM binding z-score [7],PBM binding z-score [8],PBM binding z-score [9],PBM binding z-score [10]
CCTTACGGGTCACTGACAGATTATAGCATTTGGA,3.42,3.85,0.84,0.266,2.31,3.04,0.241,4.3,1.11,3.93
AGAATGAGGTTAAGCTCAGGGAAACAGAATACAT,3.66,2.98,0.873,0.751,-0.0277,1.1,0.0253,2.17,-0.438,2.06
CGCCCAAGGTCATAGGAGGTCAGTGAAGACAGAT,2.88,4.26,-0.0879,-0.0436,3.59,6.51,3.76,5.06,1.63,5.45
CCTTACGGGTCAAGATTATAGCACGGGTGGTACG,1.74,2.81,-0.14,0.0306,2.2,2.85,-0.0377,4.07,1.11,3.98
ACTAGTTGGTCAGCTGAGGACACACACAATTCGG,0.766,1,0.592,0.377,0.0418,1.38,0.241,1.05,0.18,1.52
TTACCAAGGTGATAGGTCGTTGATGCACGCCTTG,1.07,2.82,0.428,0.413,1.26,0.611,-0.14,1.36,-0.163,1.07
ATATGTAGGATAAGGGTCATTCAGGTTGGTTCGC,4.06,5.32,1.23,0.978,3.23,4.9,2.87,4.72,2.11,3.18
TCTTGTACATCAAAGGTTAAGAAAGCCGAAGCCT,1.6,1.77,1.53,0.483,1.01,1.73,0.178,2.66,0.601,2.15
ATCTCTAGGGAAAGATAGTTCAGTGAATGCAAAT,0.0889,0.274,0.441,0.248,0.581,0.457,0.536,0.402,0.55,0.406
TCTAGCAGGCCAGAGGGTCACTCGAGAGGTACGG,0.838,0.906,-0.167,-1.13,0.221,1.24,-0.669,2.4,-0.335,2.19
ACTATTAGTTAACTTAGGGCAACCGATACGACGC,0.0765,0.837,0.677,1.02,0.328,0.418,0.13,0.582,0.421,0.959
CCTACTAGTTGACCATAAGGGCAACCGAAGCTCG,0.2,0.479,0.235,-0.627,1.22,0.406,0.317,0.81,1.01,1.39
TCTCGGAGGACACGAAGGTCATAGCTTTCCAGAG,1.58,1.77,-0.131,-1.04,1.95,3.8,3.5,3.59,0.346,3.62
CTACCAAGGTAAACAAGGTCGTTGATTACTATTC,1.19,0.986,-0.194,0.206,0.169,2.25,1.6,1.75,0.382,0.851
CCTTACGGGTCACTCCAGGTTATAACATCGGAGT,2.06,3.72,1.23,0.622,1.05,4.66,0.462,3.51,-0.23,3.67
TCTCGGAGGACACGAAGGTCAGATCTTTCCAGAG,1.59,0.717,-0.994,-1.02,2.07,2.44,2.3,2.16,0.52,3.35
CATACAGGGCCAGCTAGGCCAGAGTAGGGACGGC,-0.75,-0.0426,-0.139,-0.903,-0.651,-0.993,-0.765,-0.772,-0.751,0.645
ACTATTAGATGACTTAGGGCAACCGATACGACGC,0.577,0.319,1.54,1.42,1.03,-0.0258,0.554,0.143,1.38,0.885
ATCGAAAGGTCGAAGGTAAGTATACCCACCCGAA,-0.0708,1.49,0.751,0.919,0.93,2.6,0.149,3.27,0.263,3.59
AGAACGAGGGCACGCGGAGTTGATAGCAGAGTAG,4.28,4.01,0.563,-0.521,0.0413,1.45,-0.14,1.12,-0.653,2.64
ACTATTACTTGAGACGAGGGCAACCGATAGGTTG,0.899,1.15,0.818,1.3,1.24,0.601,0.904,0.426,1.54,1.3
TGACCAAGGTGAAAGGTCGTTGATGCACGCCTTG,2.01,4.8,0.518,-0.282,1.58,3.75,-0.00693,5.22,-0.166,3.03
TCTCGGAGGACACGAAGGTCACAGCTTTCCAGAG,1.84,2.4,0.166,-0.192,2.75,3.96,2.33,3.8,0.474,3.97
TAGCCTAGGACATTCAGGGGCCAGTATAGAAAGC,-0.851,-0.425,-0.632,-1.43,-1.03,-0.401,-0.611,-0.598,-0.859,0.541
